Bioassay records: PubChem BioAssay, National Center for Advancing Translational Sciences (NCATS)
The list is not random: actives were taken first. Their share in the collection is about 21%.
ClpP mod – qHTS Assay for Activators of ClpP. 1.9% of 340,000 active. purified B. subtilis ClpP, FRET peptide cleavage, 20 min. ATP-dependent Clp protease proteolytic subunit (Bacillus subtilis (strain 168)), P80244. Potency, µM (top dose mostly 57.5 µM), for the others: top-dose activity change, negative = active; active = well fitted falling curve with a large enough effect; inconclusive = small, poorly fitted or top-dose-only effect; inactive = no such curve, though single readings can be large or run the other way; also: potency is read from the fitted curve at half-maximal effect; the source files actives as falling curves though it sought activators and does not explain the sign; nearly all actives have a fitted effect of over 65% in size
Target sequence (P80244 whole entry, looked up): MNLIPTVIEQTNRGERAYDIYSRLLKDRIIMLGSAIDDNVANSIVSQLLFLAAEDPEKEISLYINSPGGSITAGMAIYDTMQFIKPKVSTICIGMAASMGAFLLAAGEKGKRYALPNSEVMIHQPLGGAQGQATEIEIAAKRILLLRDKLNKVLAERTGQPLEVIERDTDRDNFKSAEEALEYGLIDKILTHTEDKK
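Purified B. subtilis ClpP, 10 microg/mL final in Tris/HCl pH8 with KCl, BSA, glycerol and Tween-20, cleaved an Abz/nitrotyrosine-quenched decapeptide. Fluorescence (ex 320, em 430) was read at 0 and 20 min at room temperature. Delta was normalized to 5.8 microM ADEP and DMSO/no-enzyme controls.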
DRD3 agonist – activates the human D3 dopamine receptor; P35462; D3R DiscoveRx beta-arrestin cells, luminescence, 90 min; max activation, %; 0.58% of 410,000 active; AID 652048; in the data active = max activation above about 30%; also: 0% is about no effect
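Agonist mode: compounds and dopamine controls were applied to plated cells for 90 min at 37 degrees C after an overnight attachment at 1500 cells/well. Luminescent read-out followed 30 - 60 minutes at room temperature with DiscoveRx detection reagent.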
IL-1B inflam inh – blocks inflammasome-driven IL-1 beta release. activity change, % at 57.5 µM. 4.7% of 360,000 active. THP-1 LPS/ATP IL-1B secretion, AlphaLISA, 16 h; hits give low values; in the data active = activity change below about -50%; inconclusive = mostly about -30% to -49%; also: % is scaled to controls: 0 for no effect and ±100 for the full control effect
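Secreted IL-1B measured by AlphaLISA bead assay after 16 h compound exposure of THP-1 cells; compounds (final up to 57.5 uM) added 1 h before LPS (250 ng/mL) and ATP (1.25 mM) stimulation; lower signal means less secretion.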
TDP1 cell CPT – growth inhibition of DT40 Tdp1-/-;hTDP1 cells with camptothecin (screen for TDP1 inhibitors); chicken DT40 Tdp1-/-;hTDP1 cells + 20 nM CPT, ATP luminescence, 48 h; Potency, µM (series often up to 46.2 µM), inactives show top-dose activity change, negative = growth inhibition, usual class: inhibitors; 12% of 420,000 active; also: potency is read from the fitted curve at half-maximal effect; % is scaled to controls: 0 for no effect and ±100 for the full control effect; nearly all actives have a fitted effect of over 55% in size
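Cell growth measured by CellTiter-Glo luminescence after a minimum 48 h, 37 C compound exposure with 20 nM CPT in Tdp1-knockout DT40 cells stably expressing hTDP1, seeded 400/well; qHTS titration format.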
TDP1 cell noCPT – qHTS for Inhibitors of human tyrosyl-DNA phosphodiesterase 1 (TDP1): qHTS in cells in absence of CPT. Potency, µM (top dose mostly 46.2 µM), without a hit: top-dose activity change, negative = growth inhibition, most hits filed as inhibitors. AID 686978, 2013. 15% of 420,000 active. DT40 Tdp1-/- hTDP1 cells, no CPT, ATP luminescence, 48 h; also: potency is read from the fitted curve at half-maximal effect; % is scaled to controls: 0 for no effect and ±100 for the full control effect; nearly all actives have a fitted effect of over 55% in size
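Cells were dispensed at 400 per well, compounds added by pin tool, plates incubated ≥48 hr at 37 °C, then CellTiter-Glo added for 30 min at room temperature before luminescence reading. Line: DT40 Tdp1-/- complemented with hTDP1; camptothecin omitted.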
DRD3 antagonist – D3 dopamine receptor (human) antagonism | P35462 | max response, negative = inhibition, % | D3R cells, DiscoveRx beta-arrestin luminescence, antagonist mode; hits give low values | AID 652054 | 2.5% of 360,000 active; in the data active = max response below about -50%; inconclusive = no clear call, values can overlap the other calls; also: % is scaled to controls: 0 for no effect and ±100 for the full control effect
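Cells expressing the human receptor were seeded at 1500 cells/well, incubated overnight at 37 degrees C in 5% CO2, then exposed to library compounds with dopamine controls for 90 minutes at 37 degrees C before luminescent detection.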
An asterisk follows results filed as active; ? = inconclusive; . = not tested or not shown; ! = not confirmed by another sample. Unless noted, calls follow the shape of the dose curve; as a rule, active = well fitted inhibition curve with a large enough effect; inconclusive = small, poorly fitted or top-dose-only effect; inactive = flat fitted curve, though single readings scatter.

SMILES	ClpP mod	DRD3 agonist	IL-1B inflam inh	TDP1 cell CPT	TDP1 cell noCPT	DRD3 antagonist
O=C1CC2(CCN(C(=O)c3ccc(F)c(F)c3)CC2)Oc2ccccc21	.	-12	-11	29µM*	?	-7
COC(=O)C1CCN(C(=O)c2ccc3nc(-c4cccc(OC)c4)oc3c2)CC1	-16%	0	8	-25%	-28%	10
COc1cc(NC(=O)CSc2nc3ncccc3o2)cc(OC)c1	3%	0	.	?	?	.
CSc1ncnc2c1ncn2CCCNCCc1ccccn1	0%	-12	-3	6%	7%	?
COc1cccc(-c2nc3ccc(C(=O)NC(C)Cc4cccnc4)cc3o2)c1 (centres undefined)	4%	10	?	9.2µM*	?	45
CCOC(=O)c1nnc2cc(-c3ccccc3)nn2c1C	1%	8	8	-24%	?	-74*
COc1ccc(OC)c(NC(=O)Cn2c(=O)cc(-c3ccccc3)c3c(C)nn(C)c32)c1	0%	15	.	?	21µM*	.
O=C1c2cccc3cccc(c23)C(=O)N1OS(=O)(=O)c1ccc(Cl)cc1	.	4	-1	?	18µM*	2
Nc1ccc(Br)c2cccnc12	-1%	-6	-14	?	?	-5
O=S(=O)(c1cccc(-c2n[nH]c(=S)n2C2CCCC2)c1)N1CCOCC1	0%	6	50	-11%	?	-3
CCC(=O)Oc1ccc(/C=C(\C#N)c2nc3ccccc3[nH]2)cc1OC	-20%	4	.	?	?	.
S=c1[nH]nc(-c2ccccc2)n1/N=C/C=C/c1ccco1	1%	-14	10	?	?	-24
Cc1nn(-c2ccccn2)c2c1-c1nc(N)sc1CC2	?	.	.	20µM*	18µM*	.
CCc1nc2c(cnn2-c2ccc(C)cc2)c(=O)n1Cc1ccccc1	?	-1	.	?	?	.
COc1ccccc1CNC(=O)CN1C(=O)c2cccnc2Oc2ccccc21	0%	2	.	-4%	-20%	.
O=[N+]([O-])c1c(O)c(Cl)cc(Cl)c1Cl (tested in a mixture with another compound)	.	14	31	13%	-17%	-11
CCN(CC)Cc1c(O)ccc2c(=O)c(-c3ccccc3)coc12	4%	-11	-12	9.2µM*	?	-19
NC(=O)SCC(=O)Nc1cccc(Cl)c1	1%	1	-62*	?	?	?
O=C(Nc1cc(F)ccc1F)C1COc2ccccc2C1 (centres undefined)	-2%	6	.	-22%	-11%	.
O=C(CN1C2CCCC1CC(NC(=O)C1CCCCC1)C2)NCc1ccc(F)cc1 (centres undefined)	-1%	-2	0	?	16µM*	2
Cc1cccn2c(=O)c3cc(C(=O)NC4CCCCC4)n(C)c3nc12	-24%	0	-6	4.6µM*	3.3µM*	15
COc1ccc(C2c3[nH]c4ccccc4c3CCN2C(=O)c2ccc(=O)n(C)n2)c(F)c1 (centres undefined)	.	3	67	-14%	?	2
CCNC(=O)NC(=O)COC(=O)CCc1nc(=O)c2ccccc2n1C	.	7	0	-9%	-1%	3
CCCCCCSc1cc(-c2nc3ccc(C)cn3c2NCc2ccccc2)ccc1OC	4%	62*!	-51*!	23µM*	9.2µM*	40
COc1ccccc1NC(=O)C1CCN(c2cnccn2)CC1	-28%	1	.	-20%	5%	.
